# Screening data as filed in PubChem BioAssay.
# Rows were chosen to be rich in hits. Some 4.2% of all compounds tested hit in one or more screens of this group.
# RecA splice inh: inhibitors of M. tuberculosis RecA intein splicing | P9WHJ3 | cell-free RecA intein splicing, fluorescence | inhibition, % (test concentration not listed) | hit rate 0.75% among 290,000 | AID 2221; in the data active means inhibition above about 30%;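 further: 0% = vehicle wells and 100% = reference inhibitor control wells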
# Target sequence (P9WHJ3 whole entry, looked up, canonical isoform): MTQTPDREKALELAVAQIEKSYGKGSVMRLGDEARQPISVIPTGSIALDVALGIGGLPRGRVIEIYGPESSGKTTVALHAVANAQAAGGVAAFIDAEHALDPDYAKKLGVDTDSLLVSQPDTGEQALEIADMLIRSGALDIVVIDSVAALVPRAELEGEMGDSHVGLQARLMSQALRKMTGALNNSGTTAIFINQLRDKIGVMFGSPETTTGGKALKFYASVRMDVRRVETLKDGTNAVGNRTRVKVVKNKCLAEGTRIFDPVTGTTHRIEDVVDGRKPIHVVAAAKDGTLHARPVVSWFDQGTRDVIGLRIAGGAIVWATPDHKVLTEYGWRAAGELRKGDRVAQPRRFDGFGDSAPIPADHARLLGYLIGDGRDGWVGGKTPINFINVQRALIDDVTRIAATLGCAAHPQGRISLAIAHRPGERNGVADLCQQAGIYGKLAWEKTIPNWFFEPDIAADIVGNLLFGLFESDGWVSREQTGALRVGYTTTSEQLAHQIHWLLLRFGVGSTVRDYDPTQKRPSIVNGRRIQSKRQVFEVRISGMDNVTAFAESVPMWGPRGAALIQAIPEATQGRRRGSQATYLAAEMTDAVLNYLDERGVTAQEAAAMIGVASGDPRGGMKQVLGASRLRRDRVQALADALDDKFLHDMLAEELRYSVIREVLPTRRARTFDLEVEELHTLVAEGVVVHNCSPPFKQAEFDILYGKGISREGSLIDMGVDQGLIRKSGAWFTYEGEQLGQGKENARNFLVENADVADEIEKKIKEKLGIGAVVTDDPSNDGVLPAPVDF
# GDH-TPI counter: counter-screen for M. tuberculosis FBA inhibitors: GDH-TPI coupled enzymes; hit rate 1.2% among 360,000; AID 588335; inhibition, % at 4.8 µM; GDH-TPI coupled enzyme counterscreen, NADH absorbance; in the data active means inhibition above about 30%;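 further: 0% = DMSO wells and 100% = wells lacking the enzyme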
# PrPC surface inh: cell surface PrPC inhibition, primary TR-FRET screen; P04156; TR-FRET read-out; inhibition, % at 13.8 µM; hit rate 0.43% among 370,000; in the data active means inhibition above about 24%; further: 0% = median of the test wells and 100% = reference compound wells
# Mtb FBA inh: inhibits M. tuberculosis FBA enzyme. P9WQA3. inhibition, % at 1 µM. purified M. tuberculosis FBA, fluorescence read-out. hit rate 2.3% among 360,000; in the data active means inhibition above about 27%;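 further: 0% = vehicle and 100% = reference inhibitor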
# BJeLR viability: BJeLR cell viability loss; BJeLR (HRASV12) viability, CellTiter-Glo ATP luminescence, 48 h; AID 1554; hit rate 0.17% among 300,000; inhibition, % (no concentration beside the values); in the data active means inhibition above about 50%
# Starred values were filed as active, the others as inactive; i = inactive; . = no result given; + = active, no number.
SMILES,RecA splice inh,GDH-TPI counter,PrPC surface inh,Mtb FBA inh,BJeLR viability
CC(=O)NC1C(=O)N(CCN2CCOCC2)c2ccc(Br)cc21 (stereo not given),51*,5,6,-1,-1
c1ccc2cc(Cn3ccc4ccc(-c5ccc6cc[nH]c6c5)cc43)ccc2c1,.,.,-5,.,.
O=C(c1cc(Cl)cc(Cl)c1)N1CC[C@H]2[C@H](CCCN2Cc2ccccc2)C1,.,.,0,.,.
N#C/C(=C\c1ccc(O)c(O)c1)C(=O)N1CCCC1,-1,7,6,-9,4
O=C(CSc1nnc(-c2cnccn2)n1-c1ccccc1)Nc1ccc2cn[nH]c2c1,.,.,-8,.,.
CC12CCC(C(=O)N(CSC(=S)N/N=C\c3ccccc3)C1=O)C2(C)C (stereo not given),-3,42*,-2,5,-7
Cc1ccc(Cn2c(=N)c(C(=O)NCCN3CCOCC3)cc3c(=O)n4ccccc4nc32)cc1,-3,8,-34,20,-6
COc1cc(/C=N/NC(=O)/C(=C/c2ccccc2)CCO)ccc1O,-3,39*,-1,-1,-3
Cc1ccc2c(c1)c(N=Nc1cccc(C(=O)O)c1)c(O)n2C,3,2,-1,-4,-2
COc1nc(-c2ccccc2)cc(-c2ccc(OC)c(OC)c2)n1,9,36*,7,21,-4
COc1ccc(OC)c(-n2c(C)cc(/C=C3\C(=N)N4N=C(CC(=O)N5CCOCC5)SC4=NC3=O)c2C)c1,2,31*,-3,1,3
CCN(Cc1ccc(OC)c(F)c1)C(=O)CCl,49*,-5,-3,-1,6
C=CCn1c(N)c(C(=O)NCC2CCCO2)c2nc3ccccc3nc21 (stereo not given),i,4,-5,144*,-4
COc1cc(/C=C(/C#N)C(=O)NCc2ccccc2)cc(OC)c1OC,-3,50*,-6,-1,-6
Cc1cc(=O)oc2c(C)c(OC(C)C(=O)NCCCn3ccnc3)ccc12 (stereo not given),1,7,4,16,0
Cc1ccc(CN2CCC=CS2(=O)=O)cc1,.,.,-2,.,.
O=C(COCc1ccccc1)NC1CCCCN(Cc2ccc(Cl)cc2)C1=O (stereo not given),.,.,-1,.,.
CCCC[C@H](C(=O)N(C)c1ccccc1)[C@@H](O)c1ccc(Cl)cc1,.,.,-1,.,.
C#CCN1CC(COc2ccccc2)Oc2cccc(Oc3ccc(C(C)C)cc3)c2S1(=O)=O (stereo not given),.,.,-2,.,.
CC1(C)CC(C(CCN(Cc2ccccc2)C(=O)c2ccco2)c2ccc(F)cc2)CCO1 (stereo not given),35*,2,11,1,-1
CNc1cc(-c2ccc(OC)c(OC)c2)ncn1,.,13,7,24,.
O=C(Cc1ccc(F)cc1)c1ccc(O)cc1O,2,46*,1,-1,10
Cc1ccc(-c2[nH]nc3c2C(c2ccccc2OC(=O)N2CCOCC2)C(C#N)=C(N)O3)cc1 (stereo not given),.,.,4,.,.
Cc1ccc(CN2CCCCC(NC(=O)c3ccc(Br)cc3)C2=O)cc1 (stereo not given),.,.,14,.,.
CC(COc1ccc(C#N)cc1F)CN1CCC(C(O)(c2ccccc2)c2ccccc2)CC1 (stereo not given),.,.,-17,.,.
SMILES,RecA splice inh,GDH-TPI counter,PrPC surface inh,Mtb FBA inh,BJeLR viability
CCCc1cc(=O)oc2cc(C)cc(OCC(=O)Nc3ccc(S(N)(=O)=O)cc3)c12,-1,7,-2,19,-2
O=C(CSc1nnc(Cc2cccs2)n1-c1ccc(Cl)cc1)Nc1ccc(OCc2ccccc2)cc1,.,.,4,.,.
CN(C)CC(C)(C)CN=Cc1c(O)[nH]c2ccccc12,1,35*,-7,1,-7
CCN(C(=O)c1cc2c(s1)-c1ccccc1OC2)c1cc(OC)ccc1OC,9,21,0,2,-8
Cc1ccc(CN2CCCCC(NC(=O)Nc3cccc([N+](=O)[O-])c3)C2=O)cc1 (stereo not given),.,.,7,.,.
COc1ccc(C(=O)NN(C)c2nc(C(F)(F)F)nc3ccccc23)cc1,2,5,8,-3,60*
COc1ccc(-c2ccc(C#N)c(OC)n2)cc1,5,18,5,+,4
CCN(CC)c1ccc(/C=N/NC(=O)OC)c(O)c1,-9,43*,-9,4,0
COCCCNC(=O)c1ccc(Cn2c(=O)c3ccccc3n(Cc3ccc(C(C)C)cc3)c2=O)cc1,.,.,-9,.,.
CCCCN1CC(=O)N2[C@H](C[C@@]3(C)c4ccccc4N(S(=O)(=O)c4ccccc4)[C@@H]23)C1=O,.,.,-7,.,.
O=S(=O)(c1ccc(Cl)cc1)c1snnc1-c1ccccc1,81*,11,7,-1,96*
COc1ccc(-c2cc(C(F)(F)F)n3nc(N)nc3n2)cc1,-156,20,.,+,12
CC(C)n1nnnc1C1(C)CCCCC(=O)N1Cc1cccc(C(F)(F)F)c1 (stereo not given),.,.,4,.,.
CCOC(=O)CSc1n[nH]c(NC(=O)c2cccc(C(F)(F)F)c2)n1,50*,-2,-5,2,-10
CC(=O)CSc1nc2cc3c(cc2cc1C#N)OCCO3,-4,33*,-9,3,21
CCOCCCn1c(=N)c(C(=O)NCCN2CCOCC2)cc2c(=O)n3cccc(C)c3nc21,.,-1,-38,185*,.
CCN1CCCC1CNC(=O)c1ccc2c(c1)NC(=O)/C(=C\c1ccccc1Cl)S2 (stereo not given),.,7,-8,-2,.
NC(=O)c1ccc(O)c2ncccc12,.,.,-11,.,.
CSc1ccc(/C=N/NC(=O)c2cccc(O)c2)cc1,0,49*,0,2,7
CCN(C[C@H]1N[C@@](Cc2ccccc2)(C(=O)OC)[C@H]2C(=O)N(Cc3ccccc3)C(=O)[C@@H]12)S(=O)(=O)c1ccc(-c2ccccc2)cc1,.,32*,-3,5,.
Cc1nc(/C=[N+](\[O-])C(C)(C)/C=N/O)n(O)c1C,3,31*,-6,-2,0
COc1ccc(CNC(=O)COc2cc3c(c4oc(=O)cc(C)c24)CCC(C)(C)O3)c(OC)c1,.,12,2,34*,.
CC(C)N(Cc1cn(Cc2ccccc2)nn1)S(=O)(=O)c1ccc(F)cc1Br,.,.,9,.,.
Cc1cc(C)c(NC(=O)C2CCCN(S(=O)(=O)c3c(C)noc3/C=C/N(C)C)C2)c(C)c1 (stereo not given),-4,34*,-5,-2,8
COC(=O)c1cc2c(c3c4cc(F)ccc4n(S(=O)(=O)c4cccc(C)c4)c13)C(=O)N(C)C2,.,.,-4,.,.
CN(c1c2c(nc3ncnn13)CCCC2)C1CCCCC1,.,.,12,.,.
O=C(COCc1ccccc1)N1CC[C@H]2[C@H](CCCN2Cc2ccccc2)C1,.,.,-2,.,.
COc1ccc(CCn2c(-c3ccco3)nc3nc4ccccc4nc32)cc1,1,21,-15,3,4
